The full list was thinned out, with hits kept by preference.
GIRK2 act = Activators of human GIRK2-containing channels; P48051; HEK293 GIRK2/NPY4 cells, thallium flux fluorescence; activation (% efficacy), % for hits at 37.5 µM; 34,000 tested, under 10 active; AID 1259324;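 active means primary screen hit, no activity in plain HEK293 cells, and in GIRK2-only cells above 5% efficacy rising with concentration; inactive means the rest, including fluorescent compounds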;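 further: efficacy is normalized control-subtracted fluorescence 15 s after thallium addition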
Target sequence (P48051 whole entry, looked up): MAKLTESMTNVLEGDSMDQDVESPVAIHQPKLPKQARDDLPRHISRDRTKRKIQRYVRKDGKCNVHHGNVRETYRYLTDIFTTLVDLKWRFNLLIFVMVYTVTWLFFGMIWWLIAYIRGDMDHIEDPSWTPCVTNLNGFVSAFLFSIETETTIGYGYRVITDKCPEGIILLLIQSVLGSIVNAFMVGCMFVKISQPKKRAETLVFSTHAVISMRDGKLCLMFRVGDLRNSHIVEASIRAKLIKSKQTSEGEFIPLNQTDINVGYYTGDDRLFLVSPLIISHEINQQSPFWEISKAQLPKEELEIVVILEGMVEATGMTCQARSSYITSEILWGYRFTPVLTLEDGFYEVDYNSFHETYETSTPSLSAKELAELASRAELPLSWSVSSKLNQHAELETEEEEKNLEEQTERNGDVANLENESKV
GluA2 TARP mod = modulators of AMPA receptor GluA2-stargazin complexes; AID 1259245; actives 3.5% (n = 40,000); HEK293 GluA2+stargazin, membrane potential dye (FDSS), glutamate EC50; hits were called plate by plate, in both directions; calls only at 30 µM; O88602+P19491;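 active means any of four per-well response measures lying three or more SD from its plate-wide compound average, in either direction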
Each line names hits and unclear results; the compound was inactive in the other large screens.

CCOC(=O)c1sc(NC(=O)c2ccncc2)c(C(=O)OCC)c1C	GluA2 TARP mod active (no result: GIRK2 act)
CC(=O)NS(=O)(=O)c1ccc(NC(=O)c2csc(-c3cnccn3)n2)cc1	GluA2 TARP mod active
CCS(=O)(=O)N1CCCc2cc(NC(=O)Nc3cc(Cl)ccc3OC)ccc21	GluA2 TARP mod active
Cc1c(C)c(C)c(S(=O)(=O)NCC2(O)CCCC2)c(C)c1C	none
COCC(C)(O)CNC(=O)c1cc(OC)cc(OC)c1 (stereo not drawn)	none
CN(C)C(CNC(=O)C(=O)NC1CC1)c1ccc(F)cc1 (stereo not drawn)	none
O=C(c1ccc2c(c1)OCO2)N1CCN(c2ccc(-c3ccncc3)nn2)CC1	none
COc1ccc(S(=O)(=O)Nc2ccccc2C(=O)Nc2ccc([N+](=O)[O-])cc2OC)cc1	GluA2 TARP mod active
CCCCNC(=O)C(=O)c1cn(CC(=O)N2CCOCC2)c2ccccc12	none (no result: GIRK2 act)
COc1ccccc1C1(CNC(=O)Nc2cccc(C(F)(F)F)c2)CCOCC1	none
O=C(Cn1cccn1)Nc1ccc2cn[nH]c2c1	none
Cc1cc(N(C)C)nc(NCCNC(=O)c2cnccn2)n1	GluA2 TARP mod active
Cc1ccccc1Cn1c(C2CC(=O)N(C(C)(C)C)C2)nc2ccccc21 (stereo not drawn)	GluA2 TARP mod active (no result: GIRK2 act)
COc1ccc(Nc2cc(C)nc(-n3cc([N+](=O)[O-])cn3)n2)cc1Cl	GluA2 TARP mod active
CCOc1ccc(-c2ccc(=O)n(CCCC(=O)Nc3cc(C)on3)n2)cc1	none (no result: GluA2 TARP mod)
CCCNC(=O)c1ccc(Cn2c(SCC(=O)NC(C)C)nc3ccccc3c2=O)cc1	none
COc1ccccc1-c1c(C)oc2cc(OCC=C(C)C)ccc2c1=O	GluA2 TARP mod active (no result: GIRK2 act)
COc1ccc(CCNC(=O)C(=O)Nc2ccc(NC(C)=O)cc2)cc1	GluA2 TARP mod active
COc1ccc(OC)c(CNC(=O)c2ccc3c(=O)n4c(nc3c2)SCCC4)c1	none
CC1Cc2cc(-c3cc(CC(=O)NCC4CCCO4)no3)ccc2O1 (stereo not drawn)	none
COc1ccc(C(=O)NCCn2ncc3c(N4CCCCCC4)ncnc32)cc1OC	none
CC(c1ccccc1)N1C(=O)CC(N2CCOCC2)C1=O (stereo not drawn)	GluA2 TARP mod active (no result: GIRK2 act)
CC(C)NC(=O)CSc1nnnn1-c1ccccc1Cl	none
O=C(COc1ccc2ccccc2c1)Nc1ccc(CC(=O)NC2CC2)cc1	none
COc1ccc(CC(=O)Nc2ccc(CC(=O)NCc3cccs3)cc2)cc1OC	none
O=C(NCc1cccnc1)C1CCN(c2ccc(-c3ccc(Cl)cc3)nn2)CC1	none
Cc1nn(C2CCS(=O)(=O)C2)c2nc(-c3ccco3)cc(C(=O)N3CCN(C)CC3)c12 (stereo not drawn)	none
COc1ccc(OCC(=O)Nc2ccc(CC(N)=O)cc2)cc1	none
COCCCNC(=O)C(=O)Nc1ccc([N+](=O)[O-])cc1	GluA2 TARP mod active (no result: GIRK2 act)
COc1ccc(-c2ccc(=O)n(CCCC(=O)N3CCc4ccccc43)n2)cc1OC	none
S=c1nc(-c2ccc(Br)cc2)n(Cc2ccco2)c2c1CCCC2	GluA2 TARP mod active (no result: GIRK2 act)
COc1ccc2sc(N(CCCN3CCOCC3)C(=O)c3ccno3)nc2c1	GluA2 TARP mod active
COc1cc(Br)cc2cc(C(=O)Nc3cccc([N+](=O)[O-])c3C)c(=O)oc12	none (no result: GIRK2 act)
NC(=O)c1ccc(NC(=O)C(=O)NCc2ccccc2)cc1	none
NC(=O)c1oc2ccccc2c1NC(=O)C(=O)NCCc1c[nH]c2ccccc12	none
CC(C)NC(=O)c1ccc2c(=O)n(Cc3ccccc3)c3nnc(SCC(N)=O)n3c2c1	GluA2 TARP mod active
COc1cc(/C=C2\SC(=S)N(c3ccc4c(c3)OCO4)C2=O)cc(OC)c1OC	none (no result: GIRK2 act)
CCOc1ccccc1NC(=O)Cn1c(C)cc(C)c(-c2nc(-c3ccc(Cl)cc3)no2)c1=O	GluA2 TARP mod active (no result: GIRK2 act)
O=C(c1ccc(Br)s1)N(CCN1CCOCC1)c1nc2ccccc2s1	none
Cc1ccccc1CC(=O)NCCn1nc(-c2cccs2)ccc1=O	GluA2 TARP mod active
COc1ccc(S(=O)(=O)N2CCCCC2CC(=O)NCc2ccccc2OC)cc1 (stereo not drawn)	none (no result: GIRK2 act)
CCc1ccccc1-n1c(-c2ccccc2)cn2c3c(=O)n(CCOC)c(=O)n(C)c3nc12	GluA2 TARP mod active (no result: GIRK2 act)
COc1ccc2sc(N(Cc3ccncc3)C(=O)c3ccccc3S(C)(=O)=O)nc2c1	none
N#C/C(=C\c1ccccc1)c1nc2ccccc2s1	none (no result: GIRK2 act)
Cc1ccc(-n2ccnc2N2CCN(C(=O)c3ccc(C)c(C)c3)CC2)cc1	GluA2 TARP mod active
COC(=O)c1sccc1NC(=O)CN1CCCN(Cc2ccccc2)S1(=O)=O	none (no result: GIRK2 act)
COc1ccc(Cl)cc1NC(=O)c1cc(S(=O)(=O)N2CCN(c3ccccc3F)CC2)ccc1F	none (no result: GIRK2 act)
Cc1cc(=O)oc2cc(OCC(=O)c3ccc(Cl)c(Cl)c3)ccc12	none (no result: GIRK2 act)
CCOc1ccccc1Nc1nc(-c2cccnc2)nc2ccccc12	none (no result: GIRK2 act)
O=C(Cc1cc(-c2ccc3c(c2)OCO3)on1)NCc1ccccc1	none (no result: GluA2 TARP mod)
CCOC(=O)N1CC(=O)Nc2ccccc21	none
CC1(C)N=C(SCC(=O)Nc2ccc(F)cc2F)C(c2ccc(Cl)cc2)=N1	GluA2 TARP mod active
COc1ccc(-c2nnc(NC(C)=O)o2)c(OC)c1	GluA2 TARP mod active (no result: GIRK2 act)
CCOC(=O)Cc1csc(NC(=O)C2CN(C(C)=O)C2)n1	none
COc1ccccc1CNC(=O)C(=O)NCCC1=CCCCC1	none
Cc1cc(=O)n(CC(=O)Nc2cc(C(F)(F)F)ccc2Cl)cn1	none
COc1ccccc1CNC(=O)CSc1ccc(NC(=O)c2ccco2)nn1	none
COCCn1c(=O)c2c(nc3n(-c4ccccc4C)c(-c4ccccc4)cn23)n(C)c1=O	none (no result: GIRK2 act)
Cc1cccc2cc(C3CC(c4ccco4)=NN3C(=O)C(C)C)c(Cl)nc12 (stereo not drawn)	none
O=C(CC1CCCCN1S(=O)(=O)c1ccccc1)NC1CCCCC1 (stereo not drawn)	GluA2 TARP mod active (no result: GIRK2 act)
CC(=O)CC1(O)C(=O)N(CCCOc2ccccc2C)c2ccccc21 (stereo not drawn)	none
COC(=O)c1c2c(nc3c1c(-c1ccco1)nn3C1CCS(=O)(=O)C1)CCC2 (stereo not drawn)	none (no result: GluA2 TARP mod)
CCCCc1ccc(-n2c(C)c(C)n3c4c(=O)n(CC(=O)OC)c(=O)n(C)c4nc23)cc1	none (no result: GIRK2 act)
O=C(c1cc2ccccc2o1)N(Cc1ccsc1)C1CC1	none (no result: GluA2 TARP mod)
Cc1nn(S(=O)(=O)N(C)C)c(C)c1Br	none (no result: GIRK2 act)
O=C(NCC1(O)CCOCC1)C(=O)Nc1ccc(F)c(F)c1	GluA2 TARP mod active
Cc1oc(-c2ccccc2)nc1COC(=O)c1nnn(-c2ccc(Cl)cc2)c1C	none (no result: GIRK2 act)
COc1ccccc1OCC(=O)NCCS(=O)(=O)N1CCN(c2ccccn2)CC1	none
COc1ccc(CCNc2cc(C)nc3c(-c4ccccc4OC)cnn23)cc1OC	GluA2 TARP mod active
O=C(CC1C(=O)NCCN1C(=S)NC(=O)c1ccccc1Cl)OCC1CCCO1 (stereo not drawn)	none (no result: GIRK2 act)
Cn1nc(-c2cccc(NC(=O)Nc3ccccc3)c2)ccc1=O	none

High-throughput results (PubChem)
